# Measurements published in PubChem BioAssay.
# Calls of active or inactive are those of the source. Unless noted, no rule for the calls is given here.
# Columns and labels:
# [1] = test system: Wnt5a (protein binding on small-molecule microarray); test: small molecules binding Wnt5a protein – biophysical, small-molecule microarray, 635/667 nm fluorescence, primary screen (AID 1142); settings: 635 nm fluorescence, higher = more signal;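 also: fluorescence read at 667 nm with signal to noise per printed feature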
# [2] = ATP-based viability of Huh7 replicon cells – cell-based, CellTiter-Glo luminescence, basal, 48 h, cytotoxicity control for HCV replication inhibitor project, primary screen (AID 1143); settings: higher = more signal, called active from +8 up or from −8 down;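 also: Huh7 hepatoma cells carrying a hepatitis C replication reporter with no stimulus; test concentration not given here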
# [3] = Pseudomonas biofilm growth suppression – PAO1 strain, BacTiter-Glo luminescence, LB-PBS, primary screen (AID 1144); settings: P. aeruginosa PAO1 biofilm, 12 h, higher = more signal
# [4] = basal CRE-LacZ reporter activity in PC12 – cell-based, unstimulated, primary screen (AID 1145); settings: no forskolin, luminescence, 4.5 h, higher = more signal, called active from +8 up or from −8 down
# [5] = forskolin-driven CRE-LacZ activity in PC12 – cell-based, CRE-LacZ reporter, forskolin-stimulated, primary screen (AID 1146); settings: luminescence, 4.5 h, higher = more signal, called active from +8 up or from −8 down;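 also: PC12 cells with 6xCRE LacZ reporter stimulated by forskolin 10 µM; beta-galactosidase reporter signal reflecting CREB driven transcription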
# [6] = molecular target: Streptavidin (Streptomyces avidinii) (UniProt P22629); test: compounds binding control protein streptavidin – biophysical, small-molecule microarray, 635/667 nm fluorescence, artefact control for SMM compound annotation, primary screen (AID 1147); settings: higher = more signal;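 also: signal reflects streptavidin binding to arrayed compounds as a control protein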
# [7] = probe aInhba binding on compound microarray – biochemical, small-molecule microarray, 635/667 nm fluorescence, primary screen (AID 1148); settings: higher = more signal;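 also: score merges 667nm spot fluorescence with signal-to-noise for antibody binding to printed compounds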
# Torsin-1A (Homo sapiens) [8] = molecular target: Torsin-1A (Homo sapiens) (UniProt O14656); test: TOR1A wild-type binding on microarray – cell lysate, small-molecule microarray, lysate, 635/667 nm, primary screen (AID 1149); settings: COS7 hTOR1A-WT lysate, 635 nm fluorescence, higher = more signal
# Torsin-1A (Homo sapiens) [9] = molecular target: Torsin-1A (Homo sapiens) (UniProt O14656); test: torsin A mutant lysate binding on microarrays – cell lysate, small-molecule microarray, COS7 lysate, 635/667 nm fluorescence, primary screen (AID 1150); settings: COS7 hTOR1A mutant lysate, 635 nm fluorescence, higher = more signal;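 also: score pools 667 nm emission and signal to noise measuring lysate protein binding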
# [10] = test system: Sonic hedgehog protein (Shh); test: Sonic hedgehog microarray binding compounds – biochemical, small-molecule microarray, 635/667 nm fluorescence, primary screen (AID 1151); settings: 635 nm fluorescence, higher = more signal;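 also: Shh protein binding to compounds spotted on small-molecule microarray slides; score combines spot fluorescence intensity with signal-to-noise across triplicate slides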
# [11] = optical density shifts of acrAB sulA E. coli – strain DRC41, OD650, 48 h, E. coli filamentation inducer project, primary screen (AID 1152); settings: higher = more signal, called active from +8 up or from −8 down;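 also: E. coli MC1000 strain DRC41 lacking acrAB efflux pump and sulA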
# [12] = probe aLefty1 binding on compound microarray – biochemical, small-molecule microarray, 635/667 nm fluorescence, primary screen (AID 1153); settings: higher = more signal;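 also: score merges spot fluorescence with signal-to-noise ratio from the scanned slide images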
# [13] = plasmodial surface anion channel blockers, osmotic lysis – cell-based, P. falciparum Indochina, OD700, 1 h, primary screen (AID 1154); settings: P. falciparum Indochina infected RBC osmotic lysis, higher = more signal, called active from +8 up or from −8 down
# [14] = plasmodial surface anion channel blockers, osmotic lysis – cell-based, P. falciparum Indochina, OD700, 2 h, primary screen (AID 1155);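 also: lysis reports solute entry through the parasite surface anion channel PSAC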; settings: P. falciparum Indochina infected erythrocytes, higher = more signal, called active from +8 up or from −8 down
# [15] = changes in parasitized red cell lysis, either direction – P. falciparum Indochina, OD700, 3 h, PSAC antagonist project, primary screen (AID 1156); settings: P. falciparum-infected erythrocytes, osmotic lysis, higher = more signal, called active from +8 up or from −8 down
# [16] = plasmodial surface anion channel blockers, osmotic lysis – cell-based, P. falciparum Indochina, OD700, 18 h, primary screen (AID 1157); settings: P. falciparum Indochina infected erythrocytes, osmotic lysis OD700, 18 h; higher = more signal, called active from +8 up or from −8 down
# [17] = S6 kinase pathway phospho-S6 level changes – cell-based, A549, cytoblot, luminescence, serum-stimulated, primary screen (AID 1158); settings: 5 h, higher = more signal;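 also: serum-stimulated A549 lung adenocarcinoma cells; signal is phosphorylated S6 detected by cytoblot immunostaining with HRP secondary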
# [18] = molecular target: NADPH oxidase 2 (Homo sapiens) (UniProt P04839); test: compounds shifting NOX2 Amplex Red fluorescence – cell-based, HEK293-NOX2, PMA-stimulated, NOX inhibitor project, primary screen (AID 1159); settings: 45 min, higher = more signal, called active from +8 up or from −8 down; also: test concentration not given here
# [19] = molecular target: NADPH oxidase 4 (Homo sapiens) (UniProt Q9NPH5); test: compounds shifting NOX4 Amplex Red fluorescence – cell-based, HEK293-NOX4, tetracycline-induced, NOX inhibitor project, primary screen (AID 1160); settings: HEK293-NOX4, Amplex Red H2O2 fluorescence, 45 min; higher = more signal, called active from +8 up or from −8 down
# [20] = molecular target: NADPH oxidase 5 (Homo sapiens) (UniProt Q96PH1); test: compounds shifting NOX5 Amplex Red fluorescence – cell-based, HEK293-NOX5, NOX inhibitor project, primary screen (AID 1161); settings: HEK293-NOX5, ionomycin, 45 min, higher = more signal
# Sequence of NADPH oxidase 5 (Homo sapiens) (Q96PH1 whole entry, looked up): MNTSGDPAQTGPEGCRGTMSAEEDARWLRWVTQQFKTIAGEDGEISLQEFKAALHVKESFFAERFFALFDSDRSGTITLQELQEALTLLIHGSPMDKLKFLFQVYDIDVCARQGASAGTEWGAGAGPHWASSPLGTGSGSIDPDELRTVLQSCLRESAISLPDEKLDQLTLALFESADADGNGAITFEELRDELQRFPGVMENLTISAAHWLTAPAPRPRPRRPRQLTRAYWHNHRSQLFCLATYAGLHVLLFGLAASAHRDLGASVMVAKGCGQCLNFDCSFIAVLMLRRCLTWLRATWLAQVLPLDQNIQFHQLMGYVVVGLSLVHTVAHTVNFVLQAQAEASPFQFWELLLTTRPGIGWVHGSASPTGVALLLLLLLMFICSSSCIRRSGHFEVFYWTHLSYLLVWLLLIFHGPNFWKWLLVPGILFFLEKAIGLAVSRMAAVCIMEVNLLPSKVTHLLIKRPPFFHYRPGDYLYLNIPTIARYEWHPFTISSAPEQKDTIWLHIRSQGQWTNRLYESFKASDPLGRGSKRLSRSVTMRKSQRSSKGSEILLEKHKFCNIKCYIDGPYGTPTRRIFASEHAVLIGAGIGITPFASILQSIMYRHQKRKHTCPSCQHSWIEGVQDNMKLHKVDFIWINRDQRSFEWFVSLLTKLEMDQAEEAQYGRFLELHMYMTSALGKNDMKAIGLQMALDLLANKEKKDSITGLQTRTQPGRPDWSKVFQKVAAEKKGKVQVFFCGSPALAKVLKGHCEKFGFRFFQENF
# Sequence of NADPH oxidase 4 (Homo sapiens) (Q9NPH5 whole entry, looked up): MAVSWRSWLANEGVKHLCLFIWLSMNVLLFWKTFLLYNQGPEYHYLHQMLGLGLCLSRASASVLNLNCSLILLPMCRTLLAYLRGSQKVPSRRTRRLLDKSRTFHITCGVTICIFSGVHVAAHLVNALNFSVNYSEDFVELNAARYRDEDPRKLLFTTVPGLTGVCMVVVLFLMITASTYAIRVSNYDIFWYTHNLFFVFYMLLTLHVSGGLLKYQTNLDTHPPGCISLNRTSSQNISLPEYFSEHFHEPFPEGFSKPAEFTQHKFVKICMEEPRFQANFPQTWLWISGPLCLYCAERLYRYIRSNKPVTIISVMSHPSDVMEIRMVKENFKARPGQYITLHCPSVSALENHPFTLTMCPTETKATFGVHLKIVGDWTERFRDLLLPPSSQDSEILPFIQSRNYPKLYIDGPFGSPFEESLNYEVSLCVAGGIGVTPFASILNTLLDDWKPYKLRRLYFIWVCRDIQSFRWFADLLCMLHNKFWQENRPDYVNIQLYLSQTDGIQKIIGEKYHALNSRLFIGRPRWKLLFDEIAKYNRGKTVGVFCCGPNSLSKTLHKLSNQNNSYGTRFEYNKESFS
# Sequence of NADPH oxidase 2 (Homo sapiens) (P04839 whole entry, looked up): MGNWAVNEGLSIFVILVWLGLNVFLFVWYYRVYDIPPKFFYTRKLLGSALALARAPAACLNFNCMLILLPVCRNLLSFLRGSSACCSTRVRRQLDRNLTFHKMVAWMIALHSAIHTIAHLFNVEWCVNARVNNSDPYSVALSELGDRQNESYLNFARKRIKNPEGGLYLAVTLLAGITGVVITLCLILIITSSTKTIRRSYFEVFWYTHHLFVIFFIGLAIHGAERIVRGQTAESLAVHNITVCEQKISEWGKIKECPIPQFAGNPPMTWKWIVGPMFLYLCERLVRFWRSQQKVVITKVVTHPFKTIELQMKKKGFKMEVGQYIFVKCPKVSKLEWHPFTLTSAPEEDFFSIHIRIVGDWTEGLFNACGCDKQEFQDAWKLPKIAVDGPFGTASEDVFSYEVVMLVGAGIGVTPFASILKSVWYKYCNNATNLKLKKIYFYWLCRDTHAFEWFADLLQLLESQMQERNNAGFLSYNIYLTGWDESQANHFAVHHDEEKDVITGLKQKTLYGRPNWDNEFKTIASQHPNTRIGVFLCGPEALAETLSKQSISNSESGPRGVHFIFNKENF
# Sequence of Torsin-1A (Homo sapiens) (O14656 whole entry, looked up): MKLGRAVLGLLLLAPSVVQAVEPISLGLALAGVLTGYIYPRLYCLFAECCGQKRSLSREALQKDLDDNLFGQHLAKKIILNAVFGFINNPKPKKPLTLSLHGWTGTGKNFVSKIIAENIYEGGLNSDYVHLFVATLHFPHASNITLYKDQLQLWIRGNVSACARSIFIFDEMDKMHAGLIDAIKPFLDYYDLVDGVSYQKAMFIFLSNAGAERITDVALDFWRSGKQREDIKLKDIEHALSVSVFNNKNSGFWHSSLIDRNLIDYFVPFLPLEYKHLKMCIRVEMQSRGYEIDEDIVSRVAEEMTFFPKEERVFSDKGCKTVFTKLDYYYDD
# Sequence of Streptavidin (Streptomyces avidinii) (P22629 whole entry, looked up): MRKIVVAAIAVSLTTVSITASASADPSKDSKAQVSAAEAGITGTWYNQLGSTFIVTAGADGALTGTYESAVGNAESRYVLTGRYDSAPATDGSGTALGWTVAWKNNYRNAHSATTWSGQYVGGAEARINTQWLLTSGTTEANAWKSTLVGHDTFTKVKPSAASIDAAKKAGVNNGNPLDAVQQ
smiles,measurement,setting,value
CCCC=C(CCC)[C@@H](NS(=O)(=O)c1ccc(C(F)(F)F)cc1)c1ccc(-c2ccccc2)cc1,composite z-score,[1],0.281
same,z-score,[2],-2.08 (inactive)
same,z-score,[3],0.524 (inactive)
same,z-score,[4],-0.372 (inactive)
same,z-score,[5],0.486 (inactive)
same,composite z-score,[6],0.991
same,composite z-score,[7],0.0445
same,composite z-score,Torsin-1A (Homo sapiens) [8],0.059
same,composite z-score,Torsin-1A (Homo sapiens) [9],0.664
same,composite z-score,[10],0.618
same,z-score,[11],-1.78 (inactive)
same,composite z-score,[12],0.448
same,z-score,[13],2.51 (inactive)
same,z-score,[14],0.329 (inactive)
same,z-score,[15],-0.516 (inactive)
same,z-score,[16],0.543 (inactive)
same,z-score,[17],1.47
same,z-score,[18],-1.57 (inactive)
same,z-score,[19],-0.618 (inactive)
same,z-score,[20],2.7
COC(=O)[C@@]1(Cc2ccccc2N=[N+]=[N-])N=C(c2ccc(OCCCO)cc2)O[C@H]1c1ccccc1CN=[N+]=[N-],composite z-score,[1],0.171
same,z-score,[2],-5.31 (inactive)
same,z-score,[3],1.18 (inactive)
same,z-score,[4],3.33 (inactive)
same,z-score,[5],-0.412 (inactive)
same,composite z-score,[6],-0.46
same,composite z-score,[7],-0.0102
same,composite z-score,Torsin-1A (Homo sapiens) [8],-0.181
same,composite z-score,Torsin-1A (Homo sapiens) [9],-0.303
same,composite z-score,[10],0.144
same,z-score,[11],0.383 (inactive)
same,composite z-score,[12],0.191
same,z-score,[13],22.3 (active)
same,z-score,[14],8.71 (active)
same,z-score,[15],0.12 (inactive)
same,z-score,[16],3.46 (inactive)
same,z-score,[17],0.575
same,z-score,[18],-1.84 (inactive)
same,z-score,[19],0.483 (inactive)
same,z-score,[20],-0.961
CC[C@@H]1C=C(C(=O)O)[C@H](c2ccccc2)N1S(=O)(=O)c1ccc([N+](=O)[O-])cc1,composite z-score,[1],-0.0781
same,z-score,[2],-0.979 (inactive)
same,z-score,[3],-0.667 (inactive)
same,z-score,[4],-0.873 (inactive)
same,z-score,[5],0.403 (inactive)
same,composite z-score,[6],0.698
same,composite z-score,[7],-0.128
same,composite z-score,Torsin-1A (Homo sapiens) [8],0.802
same,composite z-score,Torsin-1A (Homo sapiens) [9],0.717
same,composite z-score,[10],-0.335
same,z-score,[11],-3.21 (inactive)
same,composite z-score,[12],-0.405
same,z-score,[13],1.3 (inactive)
same,z-score,[14],1.01 (inactive)
same,z-score,[15],0.751 (inactive)
same,z-score,[16],1.15 (inactive)
same,z-score,[17],-0.37
same,z-score,[18],0.325 (inactive)
same,z-score,[19],-0.0428 (inactive)
same,z-score,[20],-0.526
COCCOC(=O)N1C(=O)[C@@]2(c3cc(C#CCNC(N)=O)ccc31)[C@H](c1ccccc1OCCO)N1[C@H](c3ccccc3)[C@H](c3ccccc3)OC(=O)[C@H]1[C@@H]2C(=O)NC[C@H](O)c1ccccc1,composite z-score,[1],0.439
same,z-score,[2],-0.429 (inactive)
same,z-score,[3],-0.209 (inactive)
same,z-score,[4],-1 (inactive)
same,z-score,[5],0.172 (inactive)
same,composite z-score,[6],0.903
same,composite z-score,[7],-0.0375
same,composite z-score,Torsin-1A (Homo sapiens) [8],0.834
same,composite z-score,Torsin-1A (Homo sapiens) [9],0.525
same,composite z-score,[10],1.87
same,z-score,[11],0.369 (inactive)
same,composite z-score,[12],0.346
same,z-score,[13],2.18 (inactive)
same,z-score,[14],0.758 (inactive)
same,z-score,[15],0.299 (inactive)
same,z-score,[16],0.751 (inactive)
same,z-score,[17],-0.209
same,z-score,[18],1.02 (inactive)
same,z-score,[19],1.17 (inactive)
same,z-score,[20],0.219
COC(=O)C[C@H]1O[C@]2(C(=O)N(Cc3ccccc3)c3ccc(I)cc32)[C@@H](C)[C@@H]1[Si](C)(C)c1ccc(OC)cc1,composite z-score,[1],-0.213
same,z-score,[2],-1.09 (inactive)
same,z-score,[3],-0.135 (inactive)
same,z-score,[4],-0.505 (inactive)
same,z-score,[5],-0.522 (inactive)
same,composite z-score,[6],0.0595
same,composite z-score,[7],-0.106
same,composite z-score,Torsin-1A (Homo sapiens) [8],-0.181
same,composite z-score,Torsin-1A (Homo sapiens) [9],-0.0957
same,composite z-score,[10],-0.657
same,z-score,[11],-0.562 (inactive)
same,composite z-score,[12],-0.235
same,z-score,[13],1.09 (inactive)
same,z-score,[14],0.544 (inactive)
same,z-score,[15],0.558 (inactive)
same,z-score,[16],0.574 (inactive)
same,z-score,[17],1.01
same,z-score,[18],1.89 (inactive)
same,z-score,[19],-2.05 (inactive)
same,z-score,[20],0.00992
C=CCC(OC(C)=O)[C@@H]1[C@@H](N(Cc2cccc3ccccc23)C(=O)c2ccc(C)cc2)c2cc(OCCCO)ccc2N1C(=O)c1ccc(-c2ccccc2)cc1 (stereo not given in full),composite z-score,[1],-0.0459
same,z-score,[2],-0.552 (inactive)
same,z-score,[3],0.528 (inactive)
same,z-score,[4],0.455 (inactive)
same,z-score,[5],0.289 (inactive)
same,composite z-score,[6],0.425
same,composite z-score,[7],-0.0719
same,composite z-score,Torsin-1A (Homo sapiens) [8],0.0621
same,composite z-score,Torsin-1A (Homo sapiens) [9],-0.213
same,composite z-score,[10],0.0891
same,z-score,[11],2.5 (inactive)
same,composite z-score,[12],0.0384
same,z-score,[13],0.441 (inactive)
same,z-score,[14],-1.33 (inactive)
same,z-score,[15],-1.24 (inactive)
same,z-score,[16],-1.5 (inactive)
same,z-score,[17],2.07
same,z-score,[18],-0.0559 (inactive)
same,z-score,[19],1.01 (inactive)
same,z-score,[20],2.96
O=C1C2C=CC(C(O)c3ccccc3)N(n3cnnc3)C2C(=O)N1Cc1ccccc1 (stereo not given),composite z-score,[1],0.068
same,z-score,[2],0.455 (inactive)
same,z-score,[3],-1.43 (inactive)
same,z-score,[4],0.822 (inactive)
same,z-score,[5],-0.5 (inactive)
same,composite z-score,[6],0.266
same,composite z-score,[7],0.241
same,composite z-score,Torsin-1A (Homo sapiens) [8],0.148
same,composite z-score,Torsin-1A (Homo sapiens) [9],-0.457
same,composite z-score,[10],-0.189
same,z-score,[11],-0.678 (inactive)
same,composite z-score,[12],0.3
same,z-score,[13],1.23 (inactive)
same,z-score,[14],-0.137 (inactive)
same,z-score,[15],-0.138 (inactive)
same,z-score,[16],-1.55 (inactive)
same,z-score,[17],0.591
same,z-score,[18],0.569 (inactive)
same,z-score,[19],-0.323 (inactive)
same,z-score,[20],-0.324
COCCOC(=O)N1C(=O)[C@@]2(c3cc(C#CC4=CCCCC4)ccc31)[C@H](C(=O)NC[C@H](O)c1ccccc1)[C@H]1C(=O)O[C@H](c3ccccc3)[C@H](c3ccccc3)N1[C@@H]2c1ccccc1OCCO,composite z-score,[1],0.255
same,z-score,[2],-5.75 (inactive)
same,z-score,[3],0.423 (inactive)
same,z-score,[4],0.48 (inactive)
same,z-score,[5],-0.99 (inactive)
same,composite z-score,[6],0.634
same,composite z-score,[7],0.243
same,composite z-score,Torsin-1A (Homo sapiens) [8],0.453
same,composite z-score,Torsin-1A (Homo sapiens) [9],0.509
same,composite z-score,[10],1.53
same,z-score,[11],-0.499 (inactive)
same,composite z-score,[12],0.705
same,z-score,[13],3.23 (inactive)
same,z-score,[14],1.95 (inactive)
same,z-score,[15],-0.032 (inactive)
same,z-score,[16],1.78 (inactive)
same,z-score,[17],-0.178
same,z-score,[18],1.53 (inactive)
same,z-score,[19],0.911 (inactive)
same,z-score,[20],1.2
